# High-throughput results (PubChem BioAssay)
# ELG1 genotox – qHTS screen for small molecules that induce genotoxicity in human embryonic kidney (HEK293T) cells expressing luciferase-tagged ELG1 | Potency, µM (highest dose often 46 µM), inactives show at the top dose activity change, positive = activation, actives largely listed as activators | actives 1.3% (n = 330,000) | HEK293T ELG1-luciferase reporter, luminescence, 16 h | AID 504466, 2011; also: % of control where 0% means no effect; nearly all actives have a fitted effect of over 60% in size
#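 Luminescence read-out: rising ELG1-luciferase signal, reflecting elevated ELG1 protein under genetic stress, flags genotoxic compounds. Cells were treated for 16 hr at 37 °C before ONE-Glo detection.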
# Rab9 prom act – qHTS Assay for Rab9 Promoter Activators; Huh7 Rab9 promoter-luciferase reporter, luminescence, 24 h; Potency, µM (highest dose often 9.22 µM), inactives show at the top dose activation, negative = inhibition, most hits filed as activators; actives 2.8% (n = 320,000); AID 485297, 2010; also: % of control where 0% means no effect; nearly all actives have a fitted effect of over 60% in size
#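 Huh7 reporter line, Rab9 promoter upstream of luciferase. Compound exposure 24 h at 37 °C in reduced-serum medium with 10% FBS. Read-out: luminescence.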
# NPC1 prom act – qHTS Assay for NPC1 Promoter Activators; Huh7 NPC1 promoter luciferase reporter, 24 h; Potency, µM (top dose mostly 9.22 µM), for inactives: at the highest dose activation, usual class: activators; actives 2.4% (n = 320,000); also: % of control where 0% means no effect; nearly all actives have a fitted effect of over 60% in size
#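 NPC1 promoter–luciferase Huh7 cells; 24 h compound; luminescence.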
# FLuc modulator – qHTS profiling assay for firefly luciferase inhibitor/activator using purifed enzyme and Km concentrations of substrates (counterscreen for miR-21 project); purified FLuc, Km substrates, luminescence inhibition; Potency, µM (series often up to 57.5 µM), for inactives: at the top dose activity change, negative = inhibition, actives largely listed as inhibitors; actives 6.9% (n = 360,000); AID 588342, 2011;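 also: plate controls were vehicle for no effect and reference inhibitor for full effect; nearly all actives have a fitted effect of over 55% in size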
# Target sequence (P08659 whole entry, looked up): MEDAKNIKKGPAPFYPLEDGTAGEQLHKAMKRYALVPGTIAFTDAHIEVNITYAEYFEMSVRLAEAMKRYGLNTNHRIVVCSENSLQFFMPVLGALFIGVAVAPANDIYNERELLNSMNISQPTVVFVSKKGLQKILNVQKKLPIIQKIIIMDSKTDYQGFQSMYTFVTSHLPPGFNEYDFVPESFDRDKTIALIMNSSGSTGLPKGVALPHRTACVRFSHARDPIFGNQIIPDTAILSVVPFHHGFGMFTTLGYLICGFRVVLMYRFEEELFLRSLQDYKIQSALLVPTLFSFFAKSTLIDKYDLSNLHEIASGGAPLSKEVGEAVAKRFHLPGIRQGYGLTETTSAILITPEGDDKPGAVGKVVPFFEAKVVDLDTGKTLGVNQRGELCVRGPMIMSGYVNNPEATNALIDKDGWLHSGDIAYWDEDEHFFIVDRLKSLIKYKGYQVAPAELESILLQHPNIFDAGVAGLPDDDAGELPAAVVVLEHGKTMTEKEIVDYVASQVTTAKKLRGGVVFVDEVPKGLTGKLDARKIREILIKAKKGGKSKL
#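 Biochemical qHTS of compounds, final roughly 60 µM downward over six points, against 10 nM purified firefly luciferase using Km concentrations of substrates (10 uM D-luciferin, 10 uM ATP) in Tris acetate pH 7.5 buffer; luminescence output.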
# ELG1 DNA repair – qHTS screen for small molecules that inhibit ELG1-dependent DNA repair in human embryonic kidney (HEK293T) cells expressing luciferase-tagged ELG1; AID 504467, 2011; actives 2.3% (n = 330,000); HEK293T ELG1-luciferase reporter, luminescence, 16 h; DNA damage induced by 5-fluorouridine; Potency, µM (series often up to 46.1 µM), for inactives: at the top dose activity change, negative = inhibition, usual class: inhibitors; also: % is scaled to controls: 0 for no effect and ±100 for the full control effect; nearly all actives have a fitted effect of over 55% in size
#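 Luminescence from the luciferase reporter, measured 30 min after ONE-Glo reagent at room temperature, was the read-out. Beforehand, 2,000 cells per well were exposed for 16 hr at 37 °C to 5-fluorouridine together with compound or vehicle.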
# SMN2 splice up – qHTS Assay for Enhancers of SMN2 Splice Variant Expression | HEK293 SMN2-luciferase splicing reporter, luminescence, 30-36 h | Potency, µM (series often up to 46.1 µM), without a hit: at the highest dose activity change, positive = activation, usual class: activators | actives 2.8% (n = 210,000); also: % of control where 0% means no effect; nearly all actives have a fitted effect of over 55% in size
#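 qHTS luciferase splicing reporter: luminescence rises when SMN2 exon 7 is included in transfected HEK293 cells. Compound exposure lasted 30-36 h at 37C, with 4.5 mM final sodium butyrate as control, followed by a ONE-Glo read.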
# The depositor's hits bear a star; ? = inconclusive; . = no result given; [ ] = remark or other dose. Hits are enriched below; roughly 9.4% of the tested compounds scored in any of these assays. Calls follow the shape of the dose curve; as a rule, active = well fitted curve in the direction sought with a large enough effect; inconclusive = small, poorly fitted or top-dose-only effect, or another doubt; inactive = no such curve, though single readings can be large; an effect the other way counts as inactive or inconclusive. Potency is read from the fitted curve at half-maximal effect.
SMILES,ELG1 genotox,Rab9 prom act,NPC1 prom act,FLuc modulator,ELG1 DNA repair,SMN2 splice up
COC(=O)c1cc(OC)c(OC)cc1NC(=O)CCc1ccc(C)o1,-9.6%,-2.3%,-1.7%,-1.1%,?,2.9%
CCOc1ccccc1OCC(=O)Nc1cccc(S(=O)(=O)N2CCCCCC2)c1,-1.4%,-0.4%,7.1%,1.3%,?,.
COc1ccc2sc(NC(C)=O)nc2c1,9.2µM*,?,2.51µM*,16.9µM*,?,17.8µM*
Cc1ccc(NC(=O)Cn2ccn(-c3ccc(F)c(F)c3)c(=O)c2=O)cc1C,.,.,.,-0.8%,.,.
Cn1c(=O)c2[nH]c(COCc3nc4c([nH]3)c(=O)n(C)c(=O)n4C)nc2n(C)c1=O,.,.,.,.,.,2.4%[9.22 µM]
Cc1ccc(NC(=O)c2ccc(F)cc2)cc1S(=O)(=O)N1CCCCCC1,-10.1%,-9.9%,2.7%,?,16.4µM*,-35.9%
COC(=O)Cc1cc(=O)[nH]c(Nc2nc3ccccc3o2)n1,7.5%,-4.0%,4.7%,16.9µM*,-0.4%,24.4%
Oc1ccc(-c2nc(-c3ccc(O)c(O)c3)cs2)cc1,?,4.8%,-4.0%,15.1µM*,?,20µM*
Cc1ccc(Cl)cc1N1CCN(C(=O)CCS(=O)(=O)c2ccc3c(c2)NC(=O)CO3)CC1,-9.9%,-12.9%,-10.8%,2.5%,?,.
O=C(Nc1ccc2c(c1)OCCO2)c1cccc(Cl)c1,?,2µM*,3.16µM*,3.01µM*,?,.
Cc1nnsc1C(=O)Nc1ccc(S(=O)(=O)N2CCCC(C)C2)cc1 (centres undefined),0.4%,-1.4%,-1.6%,7.1%,-16.8%,.
O=C(O)c1cccc(-n2nc(-c3ccc(Cl)c([N+](=O)[O-])c3)c3ccccc3c2=O)c1,12.9%,0.7%,4.4%,-13.3%,8.1%,.
Cc1cc(C(=O)Nc2ccc(C)c(C)c2)n(-c2ccccc2)n1,-3.0%,-11.3%,-0.9%,-13.1%,?,.
COc1ccc(C)cc1NC(=O)C(Sc1nnnn1C)c1ccccc1 (centres undefined),-2.7%,-2.5%,-3.2%,0.8%,-2.0%,-1.0%
COc1cc(/C=N/NC(=O)C2COc3ccccc3O2)ccc1O (centres undefined),-3.6%,-1.4%,0.9%,?,-3.2%,.
COc1ccccc1NC(=O)N1CCCC1C(=O)NCc1ccccc1Cl (centres undefined),-2.7%,3.2%,-2.0%,0.5%,-3.3%,.
Nc1nn(-c2ccccc2)c(N)c1N=Nc1ccc2c(c1)OCO2,?,0.631µM*,?,1.69µM*,?,6.31µM*
C/C(=N\NC(=O)c1ccc2ccccc2c1)c1cccs1,2.06µM*,1µM*,1.12µM*,4.26µM*,?,.
CSc1cccc(NC(=O)/C=C/c2ccc(Cl)cc2)c1,0.1%,24.9%,?,3.38µM*,?,26.6%
Cc1ccc[n+](CC(=O)c2ccc(-c3ccccc3)cc2)c1,-7.0%,-6.3%,-1.5%,0.7%,?,-29.8%
S=C(N/N=C/c1ccc2ncccc2c1)Nc1cccnc1,-5.5%,-4.9%,-11.5%,6.75µM*,-6.2%,-10.4%
CCCCOc1ccc(C(=O)Nc2ccc3c(c2)CCCN3S(=O)(=O)c2ccc(C)cc2)cc1,.,.,.,-7.3%,.,.
COC(=O)c1ccc(NC(=O)CN(Cc2ccccc2)S(=O)(=O)c2ccc(Cl)cc2)cc1,.,.,.,-7.4%,.,-26.2%
CC(/C=N/NC(=O)c1nnn(-c2nonc2N)c1C(C)C)=C\c1ccccc1,2.7%,?,?,1.51µM*,?,.
O=C1CCCN1CCCN=c1c([N+](=O)[O-])nn(-c2ccc(Cl)cc2)n1O,13.3%,18.2%,11.4%,-1.9%,-27.8%,8.2%
SMILES,ELG1 genotox,Rab9 prom act,NPC1 prom act,FLuc modulator,ELG1 DNA repair,SMN2 splice up
Cn1c(-c2ccc3ccccc3n2)nc2cnccc21,?,2.24µM*,3.98µM*,8.49µM*,?,98.6%
COc1ccc(C2c3c(n(C)c4ccccc34)C(=O)N2CC(=O)Nc2ccc(Cl)cc2)cc1 (centres undefined),.,.,.,-8.7%,.,.
COc1cccc(Nc2nc(-c3sc(NC(=O)c4ccccc4)nc3C)cs2)c1,-6.8%,-0.7%,0.0%,19µM*,?,-58.5%
COC(=O)c1ccnc(SCC(=O)c2ccccc2)c1,14.6µM*,2.82µM*,3.16µM*,3.79µM*,?,?
CN(C)S(=O)(=O)Oc1ccc(C(=O)Nc2cccc(Cl)c2)cc1,?,?,?,12µM*,?,12.6µM*
COc1ccc(NC(=O)N2CCc3nc(COc4ccccc4)c4c(c3C2)CO[C@@H](C)C4)cc1,.,.,.,.,.,3.4%[9.22 µM]
CCc1ccc(NC(=O)C2CCN(c3ncnc4c3nc3n4CCCCC3)CC2)cc1,-0.5%,-3.1%,-2.3%,-0.4%,2.59µM*,.
COC(=O)c1ccc2c(c1)N(CC(=O)Nc1cccc(Cl)c1C)C(=O)c1ccccc1S2,.,.,.,-1.8%,.,.
O=C(NN=Cc1ccc(OC(F)F)cc1)c1ccc(NS(=O)(=O)c2cccs2)cc1,8.9%,.,.,.,19.1%,.
CC(=O)N1CCc2c(sc3c2c(=O)n(-c2ccccc2)c(=O)n3CC(=O)c2ccc(F)cc2)C1,.,.,.,-2.7%,.,-10.5%
CNS(=O)(=O)c1cc(S(=O)(=O)NC)c2cccc3c2c1NC3=O,-1.6%,-0.3%,-2.9%,4.5%,?,.
Cc1ccc(C)c(NC(=O)c2cnn(-c3cccc(F)c3)c2C2CCN(C(=O)OC(C)(C)C)CC2)c1,.,.,.,-5.3%,.,.
COc1ccc(CCNc2nc(-c3sc(C)nc3C)cs2)cc1OC,-16.0%,1.8%,4.8%,-22.2%,18.4µM*,-47.9%
CC(C)c1cc(C(N)=O)c(NC(=O)c2cccc(COc3ccc(Cl)cc3)c2)s1,0.731µM*,2µM*,0.316µM*,1.51µM*,?,1.78µM*
COc1ccc(/C=N/NC(=O)c2ccncc2)cc1CN1CCOCC1,0.0%,-7.9%,0.7%,-2.0%,-1.5%,.
CC(=O)c1ccc(S(=O)(=O)Nc2ccc(-c3ccc(N4CCCCCC4)nn3)cc2)cc1,.,.,.,10.7µM*,.,.
O=C(Nc1nc2c(s1)CCc1ccccc1-2)c1cccs1,9.1%,?,?,13.5µM*,?,8.8%
Cc1ccc(Cl)cc1NS(=O)(=O)c1ccc(N2CCCCS2(=O)=O)cc1,.,.,.,-17.1%,.,.
O=[N+]([O-])c1cccnc1N/N=C/c1ccccc1O,?,?,-4.4%,?,?,-51.4%
O=C(CCCCCNC(=O)N1CCn2c1nc1ccccc12)NCc1ccc(Cl)cc1,-3.2%,0.3%,-0.8%,23.9µM*,-5.9%,.
